L3MBTL1 inh – qHTS Assay for the Inhibitors of L3MBTL1; Lethal(3)malignant brain tumor-like protein 1 (Homo sapiens), Q9Y468; AlphaScreen L3MBTL1–H3K9me1 peptide binding; Potency, µM (top dose mostly 57.1 µM), inactives show at the highest dose activity, negative = inhibition, usual class: inhibitors; hit rate 0.66% among 230,000; AID 485360, 2010; also: % is scaled to controls: 0 for no effect and ±100 for the full control effect; nearly all actives have a fitted effect of over 60% in size
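Displacement of a biotinylated histone H3(1-15) peptide monomethylated at Lys9 (75 nM) from L3MBTL1 (50 nM) was measured by AlphaScreen after a 30 min room-temperature compound incubation; cefsulodin titration served as intraplate control.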
BAZ2B block – qHTS Assay for Inhibitors of BAZ2B | AID 504333, 2011 | Bromodomain adjacent to zinc finger domain protein 2B (Homo sapiens), Q9UIF8 | Potency, µM (doses to about 114 µM), for inactives: at the top dose activity change, negative = inhibition, hits mostly inhibitors | AlphaScreen BAZ2B-H3K14Ac peptide displacement | hit rate 4.4% among 360,000; also: % is scaled to controls: 0 for no effect and ±100 for the full control effect; nearly all actives have a fitted effect of over 60% in size
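Multi-concentration screen (max 110 uM) measuring displacement of acetylated histone H3 peptide from BAZ2B by AlphaScreen, using 50 nM protein, 50 nM peptide and 10 ug/mL streptavidin donor plus Ni-chelate acceptor beads.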
JMJD2A Tudor – qHTS Assay for Inhibitors of JMJD2A-Tudor Domain; Lysine-specific demethylase 4A (Homo sapiens), O75164; AlphaScreen JMJD2A-Tudor / H3K4me3 peptide binding; Potency, µM (highest dose often 114 µM), for the others: at the top dose activity change, negative = inhibition, most hits filed as inhibitors; hit rate 4.4% among 390,000; also: % is scaled to controls: 0 for no effect and ±100 for the full control effect; nearly all actives have a fitted effect of over 50% in size
PLK1 PBD inh – qHTS for Inhibitors of PLK1-PDB (polo-like kinase 1 - polo-box domain): Primary Screen. Serine/threonine-protein kinase PLK1 (Homo sapiens), P53350. Plk1 PBD binding of FITC phosphopeptide, fluorescence polarization. Potency, µM, for the others: max response, negative = inhibition, actives largely listed as inhibitors. AID 720504, 2013. hit rate 2.8% among 360,000; also: series mostly up to about 57 µM; % is scaled to controls: 0 for no effect and ±100 for the full control effect; nearly all actives have a fitted effect of over 65% in size
VDR inh – Inhibitors of the vitamin D receptor (VDR): qHTS | Potency, µM, for inactives: max response, negative = inhibition, usual class: inhibitors | AID 504847, 2011 | VDR-SRC2-3 peptide fluorescence polarization, 2 h | Vitamin D3 receptor (Homo sapiens), P11473 | hit rate 0.93% among 400,000; also: % is scaled to controls: 0 for no effect and ±100 for the full control effect
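Measured by FP: displacement of SRC2-3 coactivator peptide from VDR by library compounds, following a two-hour ambient incubation.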
HP1b binding inh – HTS for Inhibitors of HP1-beta Chromodomain Interactions with Methylated Histone Tails; Chromobox protein homolog 1 (Homo sapiens), P83916; AlphaScreen HP1-beta / biotin-H3K9me3 peptide binding; Potency, µM (doses to about 114 µM), without a hit: at the top dose activity change, negative = inhibition, usual class: inhibitors; hit rate 0.56% among 390,000; also: nearly all actives have a fitted effect of over 70% in size
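HP1-beta protein (50 nM final) preincubated 30 min at room temperature with biotinylated H3(1-18)K9me3 peptide (50 nM) in PBS pH 7.4, 0.01% Tween-20, then compound added for 30 min. AlphaScreen streptavidin donor/nickel chelate acceptor beads (10 ug/mL final), 30 min dark, luminescence read.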
An asterisk follows results filed as active; ? = inconclusive; . = no result shown; ! = not active in a repeat; [ ] = remark or other dose. Hits are enriched below; roughly 6.9% of the tested compounds scored in any of these assays. Calls follow the shape of the dose curve; as a rule, active = well fitted curve in the direction sought with a large enough effect; inconclusive = small, poorly fitted or top-dose-only effect, or another doubt; inactive = no such curve, though single readings can be large; an effect the other way counts as inactive or inconclusive. Potency is read from the fitted curve at half-maximal effect.

SMILES	L3MBTL1 inh	BAZ2B block	JMJD2A Tudor	PLK1 PBD inh	VDR inh	HP1b binding inh
O=C1C(Nc2ccccc2)=C(N2CCCCC2)C(=O)c2ccccc21	-18%	25µM*	40µM*	?	?	?
CCCNC(=O)Cn1cnc([N+](=O)[O-])n1	2%	6%	-11%	-1%	-23%	24%
COc1cccc([C@@H]2Oc3ccc(OC)cc3C(=O)[C@H]2OC(=O)NCCOc2ccccc2)c1	.	.	.	.	6%	.
COc1ccccc1OCCCSc1nc(-c2ccc(C(C)(C)C)cc2)nc2cc(=O)[nH]n12	.	?	50µM*	.	16%	2.2µM*
CC(C)C(=O)NC(c1ccco1)c1ccc2cccnc2c1O (stereo not drawn)	?	.	79µM*	-5%	5%	31%
COc1cc(OC)c(C=CC(=O)c2ccccc2O)c(OC)c1	.	.	?	0%	7%	28µM*
CCOC(=O)/C=C(\C)Sc1cc(=O)oc2ccccc12	19%	27%	-8%[57.1 µM]	-26%	9%	107%
COC(=O)c1cccc(N2CCCC2=O)c1	.	-22%	-1%	-10%	2%	19%
Cc1cccc(Nc2nc(N3CCCCC3)nc(N3CCCCC3)n2)c1	14%	3%	7%	-5%	-6%	28%
O=c1oc2ccccc2c(O)c1/C=C1\C=Nc2ccccc21	4%	?	-17%[11.4 µM]	0.6µM*	-9%	-10%
COc1ccc(N2CC(C(=O)Nc3nnc(Cc4ccccc4)s3)CC2=O)cc1 (stereo not drawn)	.	0%	-21%	-13%	-13%	-19%
COc1ccccc1CNCC(=O)N1CC(=O)Nc2ccccc21	7%	50µM*	20µM*	?	-2%	-8%
CN1CCc2c(c3c(n2C)CCN(C)[C@H]3c2ccccc2F)[C@@H]1c1ccccc1F	-5%	?	.	.	.	.
O=c1c2ccccc2cnn1Cc1n[nH]c(=S)n1-c1cc(Cl)cc(Cl)c1	0%	-34%	25µM*	-10%	-8%	21%
CCCN(C(=O)CCl)C1=CCCCC1	.	13%	-18%	-11%	-9%	29%
Cc1cc(C(=O)OCC(=O)NC2CCCCC2C)c2ccccc2n1 (stereo not drawn)	9%	.	-4%	-11%	-7%	41%
O=C(c1ccc2[nH]c(=O)c(=O)[nH]c2c1)N1CCc2ccccc2C1	.	-5%[57.1 µM]	-9%	-3%	5%	9%[57 µM]
CCOC(=O)N1CCC(N2CCN(Cc3ccc(C)o3)C(CCO)C2)CC1 (stereo not drawn)	3%	0%	?	15µM*	-27%	?
Cc1ccc(-c2nnnn2-c2ccc(C)cc2)cc1	.	4%	?	17µM*	?	-6%
CCCC1C(c2ccco2)NC(c2ccco2)CC1(C)O (stereo not drawn)	0%	.	3.5µM*	-3%	-9%	?
Cc1cc(/C=N/O)c(C)n1-c1ccccc1	-8%	-34%	?	-20%	-2%	-2%
S=C(Nc1ccc(Cl)c(Cl)c1)N1CCN(c2ccccn2)CC1	-23%	-23%	11%[57.1 µM]	-16%	-7%	49%
COC(=O)c1ccccc1NC(=O)c1sc(=S)n(C)c1N	-9%	-36%	-6%[11.4 µM]	6µM*	6%	?
Cc1cccc(O)c1C	-6%	.	-18%	-15%	0%	21%
Cc1cc2c(s1)c1cnn(Cc3cccc(Cn4ncc5c6sc(C)cc6n(C)c5c4=O)c3F)c(=O)c1n2C	.	.	-21%	.	.	.
CCn1c(=O)cc(OCC(=O)N(C)c2cc(Cl)ccc2C)c2ccccc21	.	?	-14%	.	?	11%

Screening data deposited in PubChem by National Center for Advancing Translational Sciences (NCATS).
